Only some compounds are listed: those with a hit (about 0.97% of all), similar ones and a draw of the others.
AGP1 TOR yeast: modulators of TOR pathway AGP1-GFP in S. cerevisiae; S. cerevisiae AGP1-GFP multiplex flow cytometry, 3 h; GFP as percent of DMSO wells; 0.02% of 320,000 active; GFP response vs DMSO, % at 10 µM; AID 2066;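 active = GFP response relative to DMSO above a set limit, near screen average plus 3 SD, cut at about 150% in these data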;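 note: median GFP channel fluorescence of the gated AGP1 strain per well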
MEP2-GFP yeast: alters MEP2-GFP fluorescence in TOR pathway yeast screen; S. cerevisiae MEP2-GFP strain, flow cytometry GFP, 3 h; 100% = DMSO control level; GFP response vs DMSO, % at 10 µM; 0.51% of 330,000 active;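 active = GFP response versus DMSO above a set limit, roughly screen mean plus 3 SD, cut at about 180% in these data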;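 note: median GFP fluorescence of the barcode-gated MEP2-GFP cells per well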
CIT2 TOR yeast: yeast TOR pathway CIT2-GFP modulation; 0.065% of 320,000 active; S. cerevisiae CIT2-GFP strain, flow cytometry, 3 h; 100 means same as DMSO wells; AID 2029; GFP response vs DMSO, % at 10 µM;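 active = GFP response relative to DMSO above a set limit, near the screen mean plus 3 SD, cut at about 150% in these data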;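 note: ratio of well median GFP fluorescence to mean of DMSO wells on the plate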
RPL19A TOR yeast: alters RPL19A-GFP fluorescence in TOR pathway yeast screen. percent response vs DMSO, % at 10 µM. S. cerevisiae RPL19A-GFP strain, flow cytometry, 3 h; stronger effect = lower value. 0.3% of 330,000 active. AID 2025;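 active = percent response vs DMSO below 50%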;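 note: median channel GFP fluorescence of the barcoded RPL19A-GFP strain; ratio of sample median GFP to plate DMSO average so 100% = DMSO; lower means less RPL19A-GFP as with rapamycin TOR inhibition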
LAP4 TOR yeast: yeast TOR pathway LAP4-GFP modulation; GFP response vs DMSO, % at 10 µM; 0.34% of 320,000 active; S. cerevisiae LAP4-GFP multiplex, flow cytometry GFP, 3 h; median GFP as percent of DMSO wells;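 active = GFP response vs DMSO above a set limit, about the screen mean plus 3 SD, cut at about 150% in these data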
GASC-1 inh: inhibitors of human GASC-1 (JMJD2C) demethylase; Q9H3R0; GST-JMJD2C(1-420) H3K9me3 demethylation, DELFIA europium; inhibition, % at 2.35 µM; 0.069% of 330,000 active;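 active = more than half of a compound's replicate wells show inhibition beyond 50%, single wells judged on their own value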;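 note: signal counts dimethyl H3K9 product captured on neutravidin plate; 0% = median of DMSO wells and 100% = 0.3 times that DMSO median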
Target sequence (Q9H3R0 1-420 limits assumed): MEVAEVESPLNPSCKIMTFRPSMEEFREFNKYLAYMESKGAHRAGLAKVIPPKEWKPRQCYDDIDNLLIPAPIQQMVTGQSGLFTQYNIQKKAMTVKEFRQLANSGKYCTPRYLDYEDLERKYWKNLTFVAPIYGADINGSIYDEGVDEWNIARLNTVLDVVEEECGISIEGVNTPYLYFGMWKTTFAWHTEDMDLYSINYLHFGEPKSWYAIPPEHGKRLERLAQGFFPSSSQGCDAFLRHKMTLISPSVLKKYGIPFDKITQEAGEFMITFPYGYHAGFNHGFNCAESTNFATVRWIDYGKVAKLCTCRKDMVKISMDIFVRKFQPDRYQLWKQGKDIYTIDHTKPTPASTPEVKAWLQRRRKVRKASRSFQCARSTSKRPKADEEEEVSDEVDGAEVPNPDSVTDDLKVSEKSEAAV
LAP4-GFP pick2: yeast LAP4-GFP modulation, second cherry pick | shares compounds with LAP4 TOR yeast | AID 2621 | GFP response vs DMSO, % at 10 µM | S. cerevisiae LAP4-GFP strain, flow cytometry GFP, 3 h | 20% of 590 active;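 active = GFP signal as percent of the solvent control above about 150%, meaning raised reporter expression, limit read from the data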;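 note: ratio of well median GFP fluorescence to plate DMSO mean so 100% = DMSO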
MEP2 cherry2: reconfirmed MEP2-GFP TOR pathway modulator in yeast; shares compounds with LAP4 TOR yeast; S. cerevisiae MEP2-GFP strain, flow cytometry GFP, 3 h; GFP response vs DMSO, % at 10 µM; 10% of 590 active;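 active = GFP signal above 150% of the solvent control wells, that is a rise of more than half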;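 note: median channel GFP fluorescence of all gated yeast cells per well; ratio of median GFP to plate DMSO average so 100% = DMSO level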
RPL19A-GFP pick2: second confirmation of modulators of TOR reporter RPL19A-GFP in yeast; S. cerevisiae RPL19A-GFP strain, flow cytometry GFP, 3 h; stronger effect = lower value; 100% means same as DMSO wells; GFP response vs DMSO, % at 10 µM; shares compounds with LAP4 TOR yeast; 3% of 590 active;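 active = under 65% GFP response relative to DMSO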;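 note: median GFP channel fluorescence per well over the all cells gate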
CIT2 GFP CP2: reconfirmed modulator of CIT2-GFP TOR reporter in yeast; shares compounds with LAP4 TOR yeast; S. cerevisiae CIT2-GFP strain, flow cytometry GFP, 3 h; DMSO control wells read 100%; GFP response vs DMSO, % at 10 µM; 8% of 590 active; AID 2624;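 active = GFP response vs DMSO above about 150%, limit read from the data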;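 note: median green fluorescence per well over all gated yeast cells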
AGP1-GFP pick2: yeast AGP1-GFP TOR reporter modulation, second cherry pick; percent response vs DMSO, % at 10 µM; S. cerevisiae AGP1-GFP strain, flow cytometry GFP, 3 h; 590 tested, under 10 active; AID 2643; shares compounds with LAP4 TOR yeast;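 active = over 150 percent of DMSO response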;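 note: median GFP channel fluorescence over all cells without mother daughter split; sample median GFP divided by mean DMSO control so 100% equals DMSO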
Yeast autofluor: counter-screen for compound autofluorescence in yeast s288c cells; fluorescence change (kMESF span) at 33 µM; AID 2757; S. cerevisiae s288c, 520 nm autofluorescence, flow cytometry, 3 h; stronger effect = higher value; zero means same as solvent-only cells; 610 tested, under 10 active; shares compounds with LAP4 TOR yeast;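 active = fluorescence span over the dose series, or activity score, above about 33, limit read from the data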
s288c autofl DR: counter-screen for autofluorescence of TOR hits in yeast s288c; shares compounds with LAP4 TOR yeast; S. cerevisiae s288c parental, compound autofluorescence, flow cytometry, 3 h; fluorescence change (span) at 33 µM; 110 tested, under 10 active; AID 488829;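 active = fluorescence change span, or the activity score built from it, above 25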
TORC1 bypass gr: wildtype yeast growth loss with TORC1 bypass cells unaffected; shares compounds with LAP4 TOR yeast; S. cerevisiae BY4741 spot growth rating, 48-72 h; stronger effect = lower value; 120 tested, under 10 active; growth rating (0-3) at 30 µM; AID 504456;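 active = growth rating at most 1 for wild type yeast while the TORC1 bypass strain still grows fully, rated 3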
Active calls of the source: *; ? = inconclusive; . = not tested or not shown.

SMILES	AGP1 TOR yeast	MEP2-GFP yeast	CIT2 TOR yeast	RPL19A TOR yeast	LAP4 TOR yeast	GASC-1 inh	LAP4-GFP pick2	MEP2 cherry2	RPL19A-GFP pick2	CIT2 GFP CP2	AGP1-GFP pick2	Yeast autofluor	others
N/C(Cc1ccc(Cl)cc1)=N\OC(=O)c1cccc2ccccc12	74.3	118.1	124.7	90.9	195.7*	3.3	.	.	.	.	.	1.71	s288c autofl DR=0.89;TORC1 bypass gr=3
CCOC(=O)c1c(C)[nH]c(C)c1C(=O)COC(=O)/C=C/c1cccc(F)c1	121.2	309.4*	231.4*	124.0	245.7*	-3.7	104.2	115.3	98.0	112.6	95.5	.
O=C(c1ccc(Cl)cc1)N1CCC(O)(CSc2ccccc2)CC1	26.4	160.0	101.3	63.3	93.3	15.3	105.2	106.5	99.3	102.9	95.9	.
Clc1cc(Cl)cc(Nc2cc(NC3CCCCC3)nc(NCc3ccccc3)n2)c1	.	.	.	.	.	.	.	.	.	.	.	.	s288c autofl DR=0.37;TORC1 bypass gr=3
O=C(Cn1ncc2c([nH]c3ccccc32)c1=O)N1CCCCC1	100.6	106.8	98.1	100.1	100.5	-0.1	.	.	.	.	.	.
O=C(Cn1cnc2ccccc2c1=O)c1cccs1	92.5	97.0	97.8	93.3	93.7	11.4	.	.	.	.	.	.
Cc1oc(-c2cccc(Cl)c2)nc1CN1CCC(C(=O)NCCCN2CCCC2=O)CC1	92.7	101.2	92.9	92.8	99.4	-1.6	.	.	.	.	.	.
Clc1cc(Cl)cc(Nc2cc(Oc3cccc(Cl)c3)nc(NCc3ccccc3)n2)c1	.	.	.	.	.	.	.	.	.	.	.	.	s288c autofl DR=0.16;TORC1 bypass gr=3
CC(Oc1cccc(Cl)c1)C(=O)Nc1nc(-c2ccccn2)cs1 (centres undefined)	111.2	105.3	92.0	91.0	171.0*	-3.6	.	.	.	.	.	0.71
O=C(COC(=O)C1CC1)Nc1ccccc1Sc1ccccc1	99.8	107.2	95.0	103.3	97.6	-6.1	.	.	.	.	.	.
O=c1cc(C(F)(F)F)[nH]c2ccc(OC(F)(F)F)cc12	77.3	164.2	92.0	64.8	96.5	-5.8	97.1	103.2	103.0	104.0	102.3	.
CCC(C)NC(=O)Cn1ccc2cc(S(=O)(=O)N3CCCCCC3)ccc21 (centres undefined)	101.8	111.9	105.9	104.1	97.7	21.3	.	.	.	.	.	.
O=C1/C(=C\c2ccc(O)c(O)c2)SC(=S)N1Cc1ccccc1	44.3	408.7*	202.7*	96.7	218.9*	-3.0	.	.	.	.	.	33.1*
CCNc1nc(Cl)nc(N(NC(C)=O)C(C)C)n1	97.6	87.3	81.1	94.1	101.9	7.3	.	.	.	.	.	.
O=C(OCN1C(=O)c2ccccc2C1=O)c1cccc(OC(F)F)c1	100.8	104.3	102.6	101.8	97.4	5.2	.	.	.	.	.	.
CC(NC(=O)c1ccccc1F)C12CC3CC(CC(C3)C1)C2 (centres undefined)	80.2	88.0	90.3	94.2	158.0*	?	106.7	96.5	97.9	93.9	94.5	.
O=C(C1CC1)N1CCc2cc(Br)cc(S(=O)(=O)NCCN3CCOCC3)c21	96.8	104.9	94.0	97.2	99.2	6.3	.	.	.	.	.	.
CC[C@](C)(O)c1cc2ccccc2c(=O)o1	103.8	95.2	102.9	97.7	96.5	-0.2	.	.	.	.	.	.
Cc1ccc(Cl)cc1NC(=O)CN1C(=O)NC(C)(C2CC2)C1=O (centres undefined)	101.6	107.8	99.0	83.6	150.8*	4.9	102.2	103.1	99.1	105.7	102.2	.
O=C(NCC1(N2CCCCC2)CCCCC1)c1cccc(S(=O)(=O)Nc2ccc(F)cc2)c1	99.6	98.9	93.9	96.3	90.2	.	.	.	.	.	.	.
O=C(Nc1ccc(C(=O)N2CCCCC2)cc1)c1ccccc1Br	102.9	217.9*	101.8	103.4	151.8*	-2.9	105.2	115.3	101.0	109.9	97.8	.
CNC(=O)N(O)C1N(/N=C/c2ccc(C)cc2)C(=S)SC1(C)C (centres undefined)	96.1	108.4	96.1	108.0	96.1	4.9	.	.	.	.	.	.
Cc1ccc2c(c1)c(/C=C/c1cc[n+](C)cc1)c(C)n2C	116.7	289.0*	205.6*	127.4	198.2*	-2.2	.	.	.	.	.	15.6
Cc1cc(NC(=O)CSc2nnc(Nc3ccccc3C)s2)no1	104.1	81.7	87.2	91.4	153.0*	7.1	103.2	104.8	98.5	107.1	100.0	.
N/C(Cc1ccc(Cl)cc1Cl)=N\OC(=O)c1ccccc1	41.0	121.0	118.8	87.2	169.8*	2.3	.	.	.	.	.	7.65
Cc1ccc2nc(-c3ccc(NC(=S)NC4CC(C)(C)NC(C)(C)C4)cc3)sc2c1	13.6	129.2	71.5	54.7	83.3	-7.4	125.0	108.2	95.0	104.0	93.3	.
O=C1c2sc3nc4ccccc4n3c2C(=O)N1c1ccccc1Cl	80.5	99.0	84.0	65.9	191.9*	20.0	138.5	158.1*	74.6	104.0	80.7	1.92
Cc1ccc(NC(=O)C(C)OC(=O)c2ccc(NC(=O)CC#N)cc2)cc1S(=O)(=O)N1CCOCC1 (centres undefined)	103.1	99.6	97.7	98.9	105.0	-0.4	.	.	.	.	.	.
CCN1/C(=C/C=C/c2sc3ccccc3[n+]2CC)Sc2ccccc21	92.8	103.4	72.4	87.4	160.1*	-26.4	200.4*	117.0	76.0	126.5	105.5	0.6
COCCCNC(=O)C(=O)NCC1CCCN1S(=O)(=O)c1cccs1 (centres undefined)	100.0	106.3	67.2	77.5	205.2*	4.2	101.0	103.2	101.5	100.7	99.1	.
